For 5 compounds, outcome and AC50 results are on record in PubChem BioAssay (EPA / NIEHS).

A short description of test [1]: BSK_LPS_SRB: Viability Assessment in the BioMAP Diversity Plus: LPS Assay (AID 2283079).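 Further: total protein by sulforhodamine B absorbance as a cytotoxicity measure; measured one day after compound addition.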 Particulars: primary human HUVEC with PBMC. The gist of the method: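 HUVEC + PBMC co-culture, LPS-stimulated; compound 24 h. 10% TCA fix, 0.1% SRB stain, A560. Bidirectional fit vs DMSO.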
Read-out in test [2]: Interleukin-1 alpha (IL1a), IL1A (gene 3552)
In words: BSK_LPS_IL1a: BioMAP Diversity Plus: LPS Assay for Interleukin-1 alpha (IL1a) Biomarker Activity (AID 2283080). The following applies: primary human HUVEC with PBMC; actives raise or lower the signal. The method in brief:
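HUVEC/PBMC co-culture, LPS system; 24 h after dosing; IL-1a by ELISA; gain or loss of signal fitted bidirectionally vs DMSO baseline.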

Read-out in test [3]: Monocyte Chemoattractant Protein-1 (MCP1), CCL2 (gene 6347)
In words: BSK_LPS_MCP1: BioMAP Diversity Plus: LPS Assay for Monocyte Chemoattractant Protein-1 (MCP1) Biomarker Activity (AID 2283081).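 On AC50: secreted MCP-1 protein quantified by ELISA in culture supernatant.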 Particulars: primary human HUVEC with PBMC; actives raise or lower the signal. The gist of the method: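 ELISA read-out of MCP-1 after 24 h chemical dosing of a human umbilical vein endothelial cell/peripheral blood mononuclear cell co-culture stimulated with LPS. Gain or loss of signal fitted relative to DMSO controls.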

Test [4] is described as follows: BSK_LPS_PGE2: BioMAP Diversity Plus: LPS Assay for Prostaglandin E2 (PGE2) Biomarker Activity (AID 2283082).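 On AC50: secreted prostaglandin E2 measured by ELISA in LPS-stimulated co-culture.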 The following applies: primary human HUVEC with PBMC; actives raise or lower the signal. The method in brief:
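ELISA read-out of PGE2 from human umbilical vein endothelial cells co-cultured with peripheral blood mononuclear cells under LPS, 24 h post-dose. Gain or loss of signal scored relative to DMSO baseline.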

Read-out in test [5]: Macrophage colony-stimulating factor (MCSF), CSF1 (gene 1435)
In words: BSK_LPS_MCSF: BioMAP Diversity Plus: LPS Assay for Macrophage colony-stimulating factor (MCSF) Biomarker Activity (AID 2283083). The following applies: primary human HUVEC with PBMC; actives raise or lower the signal. The method in brief:
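HUVEC + PBMC co-culture (human primary), 24 h post-dose; M-CSF by ELISA; gain/loss of signal fitted bidirectionally vs DMSO baseline.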

Read-out in test [6]: Tissue Factor, F3 (gene 2152)
In words: BSK_LPS_TissueFactor: BioMAP Diversity Plus: LPS Assay for Tissue Factor Biomarker Activity (AID 2283084). Particulars: primary human HUVEC with PBMC; actives raise or lower the signal. The method in brief:
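HUVEC/PBMC co-culture, LPS-activated; CD142 ELISA read 24 h post-dose; bidirectional curve fit vs DMSO negative control.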

Read-out in test [7]: Tumor necrosis factor (Homo sapiens) (UniProt P01375)
In words: BSK_LPS_TNFa: BioMAP Diversity Plus: LPS Assay for Tumour Necrosis Factor alpha (TNFa) Biomarker Activity (AID 2283085).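 On AC50: TNFa protein level quantified by ELISA in the co-culture.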 Particulars: primary human HUVEC with PBMC; actives raise or lower the signal. The method in brief: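 HUVEC/PBMC co-culture, LPS-stimulated; 24 h post-dose; TNFa by ELISA; gain or loss of signal fitted bidirectionally vs DMSO baseline.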

Read-out in test [8]: Vascular cell adhesion molecule 1 (VCAM1), VCAM1 (gene 7412)
In words: BSK_LPS_VCAM1: BioMAP Diversity Plus: LPS Assay for Vascular cell adhesion molecule 1 (VCAM1) Biomarker Activity (AID 2283086). Particulars: primary human HUVEC with PBMC; actives raise or lower the signal. The gist of the method:
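ELISA read-out of VCAM-1 at 24 h post-dosing in an LPS-driven HUVEC/PBMC primary human co-culture; gain or loss of signal fitted bidirectionally against DMSO baseline. Cytotoxicity tracked in parallel cultures by SRB total-protein staining.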

Read-out in the next test: CD38, CD38 (gene 952)
In words: BSK_SAg_CD38: BioMAP Diversity Plus: SAg Assay for CD38 Biomarker Activity (AID 2283087). The following applies: primary human HUVEC with PBMC; actives raise or lower the signal. The method in brief: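 Measures CD38 on a human endothelial/PBMC co-culture driven by SEB and TSST-1, 24 h after compound exposure, using ELISA with fluorescence detection; DMSO defines baseline for bidirectional curve fitting.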

Read-out in the next test: CD40, CD40 (gene 958)
In words: BSK_SAg_CD40: BioMAP Diversity Plus: SAg Assay for CD40 Biomarker Activity (AID 2283088). The following applies: primary human HUVEC with PBMC; actives raise or lower the signal. The method in brief:
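HUVEC/PBMC co-culture, 24 h post-dose; CD40 by ELISA, fluorescence intensity; bidirectional fit vs DMSO negative control.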

Read-out in test [9]: Monocyte Chemoattractant Protein-1 (MCP1), CCL2 (gene 6347)
In words: BSK_SAg_MCP1: BioMAP Diversity Plus: SAg Assay for Monocyte Chemoattractant Protein-1 (MCP1) Biomarker Activity (AID 2283090). The following applies: primary human HUVEC with PBMC; actives raise or lower the signal. The gist of the method: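 Values derive from bidirectional fitting of ELISA-measured MCP1 against DMSO controls. Readings were taken 24 h after dosing human vascular endothelial cells co-cultured with peripheral blood mononuclear cells under superantigen stimulation.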

Read-out in test [10]: E-selectin (Homo sapiens) (UniProt P16581)
In words: BSK_SAg_Eselectin: BioMAP Diversity Plus: SAg Assay for Eselectin Biomarker Activity (AID 2283091). Particulars: primary human HUVEC with PBMC; actives raise or lower the signal. The method in brief: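 E-selectin ELISA readout at 24 h post-dosing in human umbilical vein endothelial cell/PBMC co-culture; gain or loss of signal fitted relative to DMSO baseline.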

Read-out in test [11]: Monokine induced gamma interferon (MIG), CXCL9 (gene 4283)
In words: BSK_SAg_MIG: BioMAP Diversity Plus: SAg Assay for Monokine induced gamma interferon (MIG) Biomarker Activity (AID 2283092). Particulars: primary human HUVEC with PBMC; actives raise or lower the signal. The gist of the method: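 HUVEC plus human PBMC co-culture, chemicals dosed and MIG (CXCL9) quantified by ELISA at 24 h. Bidirectional curve fitting against DMSO as negative control and baseline, so both gain and loss of signal count as activity.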

A short description of test [12]: BSK_SAg_PBMCCytotoxicity: PBMC Cytotoxicity Assessment in the BioMAP Diversity Plus: SAg Assay (AID 2283093).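 Further: fitted both ways against DMSO so a hit may be loss or gain of signal.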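 On AC50: PBMC superantigen activated with SEB plus TSST-1 one hour after compound addition.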 The following applies: primary human HUVEC with PBMC. The gist of the method:
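PBMC viability by Alamar Blue reduction, fluorescence read at 546/580 nm after 6 h dye exposure. Cells were dosed 1 h before SEB plus TSST-1 activation (20 ng/mL final each), then held 90 h; endothelial/PBMC human co-culture.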

Read-out in test [13]: Interleukin-8 (IL8), CXCL8 (gene 3576)
In words: BSK_SAg_IL8: BioMAP Diversity Plus: SAg Assay for Interleukin-8 (IL8) Biomarker Activity (AID 2283094). Particulars: primary human HUVEC with PBMC; actives raise or lower the signal. The gist of the method: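 HUVEC/PBMC co-culture, 24 h post-dose; IL-8 by ELISA. Gain or loss of signal fitted bidirectionally vs DMSO baseline.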

Test [14] can be described thus: BSK_SAg_Proliferation: Cell Proliferation Assessment in the BioMAP Diversity Plus: SAg Assay (AID 2283095).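 Further: relative cell number as total protein by SRB absorbance in sub-confluent culture.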 The following applies: primary human HUVEC with PBMC. The method in brief:
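HUVEC/PBMC co-culture, 96-well. TCA-fixed (10%), 0.1% SRB stain, A560 at 96 h. Protein content used as viability readout; bidirectional fitting vs DMSO control.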

The nature of test [15]: BSK_SAg_SRB: Viability Assessment in the BioMAP Diversity Plus: SAg Assay (AID 2283096).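 Further: cells read one day after compound addition; hits may be either gain or loss of signal compared with DMSO.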 The following applies: primary human HUVEC with PBMC. The gist of the method: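 Compounds were added to a human vascular co-culture of umbilical vein endothelium and PBMC. After 24 h, parallel cultures were fixed with 10% TCA, stained with 0.1% sulforhodamine B and read at 560 nm. Gain or loss of signal was fitted relative to DMSO.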

Read-out in a further test: CD69, CD69 (gene 969)
In words: BSK_SAg_CD69: BioMAP Diversity Plus: SAg Assay for CD69 Biomarker Activity (AID 2283089).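 Further: cell surface CD69 protein quantified by ELISA with fluorescence detection.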 The following applies: primary human HUVEC with PBMC; actives raise or lower the signal. The method in brief: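 HUVEC co-cultured with PBMC were dosed with chemical, and CD69 was measured by ELISA with fluorescence read-out 24 h later. Bidirectional curve fitting used DMSO as negative control and activity baseline.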

The target in test [16] is human CYP19A1, CYP19A1 (gene 1588) (UniProt P11511). In words: NVS_ADME_hCYP19A1: NovaScreen (NVS) CYP450-related Enzyme Activity (ADME) Assay for human CYP19A1 (AID 2283098; active means hit-call score of the fitted dose curve at least 0.9, where 1 is the maximum;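 on AC50: potency for inhibitors seen as loss of fluorescent enzyme signal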). The gist of the method:
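Fluorescence intensity read-out; activity taken as signal loss relative to acetonitrile vehicle. Extracted enzyme, specific substrate, no cells, 0.5 h exposure. Duplicate single-point screen at 10 uM, then concentration–response follow-up for actives.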

Test [17] concerns the target human CYP2A6, CYP2A6 (gene 1548) (UniProt P11509). In words: NVS_ADME_hCYP2A6: NovaScreen (NVS) CYP450-related Enzyme Activity (ADME) Assay for human CYP2A6 (AID 2283099; active means hit-call score of the fitted dose curve at least 0.9, where 1 is the maximum). The method in brief: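 Insect-cell-expressed human CYP2A6 enzyme activity measured by fluorescence intensity 0.5 hour post-dosing. Compounds screened at 10 uM in duplicate, then hits tested singly in concentration series (max 20 uM); acetonitrile baseline.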

Results filed as inconclusive are left out. Activity calls are given as the source filed them. How the source made its calls, unless noted: active means hit-call score of the fitted dose curve at least 0.9, where 1 is the maximum; inactive means score below 0.9.

One may read the AC50 as the concentration giving half of the maximal activity seen.

Chain of Tumor necrosis factor (Homo sapiens) (P01375 whole entry, looked up): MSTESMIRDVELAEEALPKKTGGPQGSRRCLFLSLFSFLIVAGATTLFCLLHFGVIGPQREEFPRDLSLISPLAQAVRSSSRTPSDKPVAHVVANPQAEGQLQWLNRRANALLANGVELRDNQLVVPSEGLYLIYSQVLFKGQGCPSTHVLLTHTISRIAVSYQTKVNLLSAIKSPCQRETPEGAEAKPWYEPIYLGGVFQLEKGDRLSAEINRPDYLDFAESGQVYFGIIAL
Chain of E-selectin (Homo sapiens) (P16581 whole entry, looked up): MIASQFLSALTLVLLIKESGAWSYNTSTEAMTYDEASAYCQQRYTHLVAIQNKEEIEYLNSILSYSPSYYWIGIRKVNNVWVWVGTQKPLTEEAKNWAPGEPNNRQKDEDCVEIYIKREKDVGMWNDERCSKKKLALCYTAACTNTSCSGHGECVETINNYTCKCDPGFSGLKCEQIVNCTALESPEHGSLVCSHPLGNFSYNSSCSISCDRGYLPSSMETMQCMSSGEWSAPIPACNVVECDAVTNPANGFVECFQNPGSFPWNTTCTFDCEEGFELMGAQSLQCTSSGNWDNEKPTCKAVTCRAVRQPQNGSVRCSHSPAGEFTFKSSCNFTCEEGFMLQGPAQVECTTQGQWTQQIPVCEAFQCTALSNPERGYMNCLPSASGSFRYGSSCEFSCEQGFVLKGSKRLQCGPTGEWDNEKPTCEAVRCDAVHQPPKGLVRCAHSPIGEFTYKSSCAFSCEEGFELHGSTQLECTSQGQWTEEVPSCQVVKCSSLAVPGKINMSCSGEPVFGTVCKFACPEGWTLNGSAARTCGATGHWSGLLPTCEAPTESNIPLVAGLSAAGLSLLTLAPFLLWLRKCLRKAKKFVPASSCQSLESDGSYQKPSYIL
Chain of human CYP19A1, CYP19A1 (gene 1588) (P11511 whole entry, looked up): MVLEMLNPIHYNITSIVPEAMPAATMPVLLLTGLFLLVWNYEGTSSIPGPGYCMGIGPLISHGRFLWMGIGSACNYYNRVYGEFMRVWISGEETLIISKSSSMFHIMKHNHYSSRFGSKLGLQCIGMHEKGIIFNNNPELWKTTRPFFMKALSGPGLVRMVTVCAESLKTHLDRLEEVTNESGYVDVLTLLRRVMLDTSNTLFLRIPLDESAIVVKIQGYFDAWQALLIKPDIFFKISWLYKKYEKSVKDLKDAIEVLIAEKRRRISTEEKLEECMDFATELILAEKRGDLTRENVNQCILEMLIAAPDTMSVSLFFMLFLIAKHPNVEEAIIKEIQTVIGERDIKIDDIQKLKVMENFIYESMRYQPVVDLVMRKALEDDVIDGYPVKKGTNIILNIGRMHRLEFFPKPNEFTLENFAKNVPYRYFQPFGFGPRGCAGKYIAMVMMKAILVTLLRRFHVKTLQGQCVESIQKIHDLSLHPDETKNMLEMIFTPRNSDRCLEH
Chain of human CYP2A6, CYP2A6 (gene 1548) (P11509 whole entry, looked up): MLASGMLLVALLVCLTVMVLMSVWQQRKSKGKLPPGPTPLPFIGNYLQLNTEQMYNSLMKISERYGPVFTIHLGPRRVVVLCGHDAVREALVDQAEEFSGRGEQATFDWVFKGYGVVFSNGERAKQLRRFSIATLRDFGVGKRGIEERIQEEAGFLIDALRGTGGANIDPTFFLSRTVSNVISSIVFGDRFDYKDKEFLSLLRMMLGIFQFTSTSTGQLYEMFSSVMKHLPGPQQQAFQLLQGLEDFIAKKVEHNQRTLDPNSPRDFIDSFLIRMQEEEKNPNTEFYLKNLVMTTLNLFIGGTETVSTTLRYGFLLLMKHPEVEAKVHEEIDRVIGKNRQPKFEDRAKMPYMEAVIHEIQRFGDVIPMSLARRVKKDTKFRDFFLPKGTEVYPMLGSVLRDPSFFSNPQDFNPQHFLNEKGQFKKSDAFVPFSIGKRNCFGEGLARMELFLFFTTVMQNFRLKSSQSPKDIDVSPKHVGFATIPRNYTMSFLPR

Turning to `CCSC(=O)N(CC(C)C)CC(C)C`, the result in test [1], in test [2], in test [3], in test [4], in test [5] and in [6] was inactive. The outcome is “inactive” in test [7]; “inactive” in test [8]; “inactive” in the test with CD38, CD38 (gene 952); “inactive” with CD40, CD40 (gene 958); “inactive” in [9]; “inactive” in [10]. The result in test [11], in test [12], in test [13], in [14] and in [15] was inactive.
Turning to `CCCCCCC(C)OC(=O)COc1nc(F)c(Cl)c(N)c1Cl` (stereo unspecified), the AC50 in test [1] was 38.4 µM (active); in [3], 31 µM (active); in test [4] it was 20.3 µM (active); in [5], 29.8 µM (active); in [6], 35.9 µM (active); in test [7] it was 34.3 µM (active). The AC50 in test [8] was 30.8 µM (active); with CD38, CD38 (gene 952), 30.7 µM (active); in the test with CD40, CD40 (gene 958) it was 29.5 µM (active); with CD69, CD69 (gene 969) it was 31 µM (active); in [9], 29.8 µM (active); in test [10] it was 33 µM (active). Moreover, the AC50 in [11] was 38.5 µM (active); in test [12] it was 12.3 µM (active); in test [13] it was 29.1 µM (active); in test [14] it was 9.53 µM (active); in [15] it was 34.9 µM (active).
Take `S=C([S-])NCCNC(=S)[S-].[Mn+2]`: the outcome in [1] is “inactive”; in test [2], “inactive”; in test [3] it was “inactive”; in test [4], “inactive”; in [6], “inactive”; with CD40, CD40 (gene 958), “inactive”. Further, the result in [11], in [15] and in test [17] was inactive. The AC50 in test [5] was 13.2 µM (active); in [7], 20 µM (active); in test [8] it was 14.7 µM (active); in the test with CD38, CD38 (gene 952) it was 14.6 µM (active); in [9] it was 30.3 µM (active); in test [12] it was 25.5 µM (active). For the same compound, the figures for the AC50 in [13], in test [14] and in [16] were 30 µM (active), 8.4 µM (active) and 1.11 µM (active), respectively.
For `CCOC(=O)C(C)Oc1ccc(Oc2nc3ccc(Cl)cc3o2)cc1` (stereo unspecified), the outcome in test [1], in test [2], in test [3], in [5], in test [6] and in test [7] was inactive. For the same compound, the outcome in test [8], in test [11], in [12], in test [13] and in test [15] was inactive. Moreover, the AC50 in test [4] was 24.3 µM (active); with CD38, CD38 (gene 952), 23.6 µM (active); with CD40, CD40 (gene 958), 12 µM (active); in test [9], 20 µM (active); in test [10], 20 µM (active); in [14], 32 µM (active).
For the compound `CCCCC(CC)CN1C(=O)C2C3C=CC(C3)C2C1=O` (stereo unspecified), the AC50 was 3.97 µM (active) in [1]; 15.5 µM (active) in test [5]; 0.237 µM (active) in [7]; 20 µM (active) in [8]; 26.3 µM (active) with CD38, CD38 (gene 952); 15.3 µM (active) in test [12]. Moreover, the AC50 in test [14] was 32.7 µM (active); in test [15], 20 µM (active). The result in [2], in test [3], in test [4], in [6], in test [9] and in test [10] was inactive. In addition, the outcome in test [11], in test [13] and in test [16] was inactive.
